Reference: PubChem BioAssay
Values joined by “and” are separate entries in the source; they are usually repeats but may differ in a detail not shown here. Equal entries are not always repeated. Active and inactive are the calls of the source.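 Rule for the calls, unless noted: active = compounds whose cell count with miR-34 switched on is under 0.7 times the count with it off; inactive = the rest.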

Key:
[1] = sensitizers of A549 cells to miR-34 induction, primary screen, imaging, A549 dox-inducible miR-34, nuclei and caspase counts (AID 1347080); settings: A549 miR-34 inducible, Hoechst nuclei count, 48 h
[2] = survival rescue of mitochondrial mutant cells in low glucose, primary screen, MELAS cybrids, Rieske KO mouse fibroblasts, CellTiter-Glo (AID 1508586;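 active = mean z-score across replicates of 1.96 or higher in either the MELAS or the Rieske mutant cell line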;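 note: z relative to plate mean and SD of compound and empty wells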)
[3] = molecular target: NAD(+) hydrolase SARM1 (Homo sapiens) (UniProt Q6SZW1); test: SARM1 TIR NADase inhibitors, cell lysate, NAD-Glo luminescence (AID 1508614;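 active = compound whose remaining NAD level is above about 45 nM, limit read from the data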;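 note: higher remaining NAD means stronger inhibition of SARM1 NADase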); settings: SAM-TIR HEK293T lysate NADase, at 1 µM, stronger effect = higher value
[4] = viability rescue of complex I mutant cybrids, primary screen, cell-based, galactose medium, ATP luminescence (AID 1645843;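 active = z-score of at least 1.8 in each of two replicates, scored against plate mean and spread of sample wells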;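 note: positive z means more ATP and so rescue of galactose-driven cybrid death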); settings: complex I mutant cybrid cells, 72 h, stronger effect = higher value
[5] = molecular target: Mitogen-activated protein kinase 7 (Homo sapiens) (UniProt Q13164); test: ERK5 transactivation activators in reporter cells, primary screen, cell-based, HTS (AID 1508626;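 active = luciferase signal above three times the same-plate solvent-only control wells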;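 note: luciferase driven by Gal4-ERK5 fusion binding five Gal4 sites before minimal TATA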); settings: HeLa Gal4-ERK5 transactivation, 18 h, at 5 µM, stronger effect = higher value
[6] = LFS_MB_P medulloblastoma growth inhibition, cell-based, chromothripsis tumors, cisplatin or BGB combos (AID 1671449; in the data active = inhibition above about 80%;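 note: cells exposed for 96 hours; 0% = vehicle DMSO and 100% = killing by high DMSO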); settings: LFS_MB_P medulloblastoma cells
[7] = HDN33 neuroblastoma growth inhibition, cell-based, chromothripsis tumors, cisplatin or BGB combos (AID 1671450; in the data active = inhibition above about 80%;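 note: cells exposed to compound for four days; 0% = vehicle DMSO and 100% = cell killing by high DMSO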); settings: HDN33 neuroblastoma cells, stronger effect = higher value
[8] = ICB984 medulloblastoma cell growth inhibition, synergistic combos for chromothripsis tumors, cisplatin or BGB combos (AID 1671451; call rule not given here;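 note: cells exposed for 96 hours before readout; 0% = vehicle DMSO and 100% = killing by high DMSO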); settings: ICB984 medulloblastoma cells, drug combinations, stronger effect = higher value
[9] = LFS_MB_1R medulloblastoma cell growth inhibition, synergistic combos for chromothripsis tumors, cisplatin or BGB combos (AID 1671452; in the data active = inhibition above about 80%;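 note: cells exposed for 96 hours before readout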); settings: LFS_MB_1R medulloblastoma cells, stronger effect = higher value
[10] = HTB85 osteosarcoma cell growth inhibition, synergistic combos for chromothripsis tumors, BGB or cisplatin IC20 combos (AID 1671453; in the data active = inhibition above about 80%;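 note: cells exposed for 96 hours before readout; 0% = vehicle DMSO and 100% = high DMSO killing control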); settings: HTB85 osteosarcoma cells, drug combinations, stronger effect = higher value
[11] = CRL2098 osteosarcoma cell growth inhibition, synergistic combos for chromothripsis tumors, BGB or cisplatin IC20 combos (AID 1671454; in the data active = inhibition above about 80%;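 note: cells exposed for 96 h before readout; 0% = vehicle DMSO and 100% = killing by high DMSO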); settings: CRL2098 osteosarcoma cells, drug combinations, stronger effect = higher value
[12] = HD-MB03 medulloblastoma cell growth inhibition, synergistic combos for chromothripsis tumors, BGB or cisplatin IC20 combos (AID 1671455; in the data active = inhibition above about 83%;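 note: 0% = vehicle DMSO and 100% = high DMSO as cytotoxic control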); settings: HD-MB03 medulloblastoma cells, stronger effect = higher value
[13] = stronger effect = lower value, cell number ratio, induced over uninduced
[14] = measured here: relative caspase fold change +Dox/-Dox
[15] = measured here: total cells with miR-34 induction, stronger effect = lower value
[16] = measured here: total cells without miR-34 induction
[17] = MELAS cybrid survival, CellTiter-Glo 48 h, stronger effect = higher value
[18] = Rieske KO mouse fibroblast survival, CellTiter-Glo 72 h
[19] = measured here: combination with BGB IC40, at 0.05 µM

NAD(+) hydrolase SARM1 (Homo sapiens), sequence (Q6SZW1 whole entry, looked up): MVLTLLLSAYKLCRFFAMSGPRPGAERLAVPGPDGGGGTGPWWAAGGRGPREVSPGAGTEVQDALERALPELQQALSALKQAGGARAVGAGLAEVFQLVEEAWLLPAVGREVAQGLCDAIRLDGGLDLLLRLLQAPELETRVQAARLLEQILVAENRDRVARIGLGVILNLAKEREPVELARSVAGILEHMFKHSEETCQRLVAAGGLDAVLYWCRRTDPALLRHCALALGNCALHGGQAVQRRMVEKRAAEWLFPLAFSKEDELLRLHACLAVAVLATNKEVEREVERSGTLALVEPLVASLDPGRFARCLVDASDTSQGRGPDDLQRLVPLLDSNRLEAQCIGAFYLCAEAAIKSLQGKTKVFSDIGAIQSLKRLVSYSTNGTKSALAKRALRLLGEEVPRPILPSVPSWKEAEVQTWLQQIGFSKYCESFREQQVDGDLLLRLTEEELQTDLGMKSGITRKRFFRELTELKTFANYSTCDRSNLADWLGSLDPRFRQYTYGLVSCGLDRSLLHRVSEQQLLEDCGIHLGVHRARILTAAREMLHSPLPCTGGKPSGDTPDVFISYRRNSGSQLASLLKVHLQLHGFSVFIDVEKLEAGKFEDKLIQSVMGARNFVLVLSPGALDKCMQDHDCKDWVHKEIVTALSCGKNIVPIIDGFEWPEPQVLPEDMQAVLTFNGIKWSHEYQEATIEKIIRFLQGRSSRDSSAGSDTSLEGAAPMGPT
Mitogen-activated protein kinase 7 (Homo sapiens), sequence (Q13164 whole entry, looked up, the tested form may be a part): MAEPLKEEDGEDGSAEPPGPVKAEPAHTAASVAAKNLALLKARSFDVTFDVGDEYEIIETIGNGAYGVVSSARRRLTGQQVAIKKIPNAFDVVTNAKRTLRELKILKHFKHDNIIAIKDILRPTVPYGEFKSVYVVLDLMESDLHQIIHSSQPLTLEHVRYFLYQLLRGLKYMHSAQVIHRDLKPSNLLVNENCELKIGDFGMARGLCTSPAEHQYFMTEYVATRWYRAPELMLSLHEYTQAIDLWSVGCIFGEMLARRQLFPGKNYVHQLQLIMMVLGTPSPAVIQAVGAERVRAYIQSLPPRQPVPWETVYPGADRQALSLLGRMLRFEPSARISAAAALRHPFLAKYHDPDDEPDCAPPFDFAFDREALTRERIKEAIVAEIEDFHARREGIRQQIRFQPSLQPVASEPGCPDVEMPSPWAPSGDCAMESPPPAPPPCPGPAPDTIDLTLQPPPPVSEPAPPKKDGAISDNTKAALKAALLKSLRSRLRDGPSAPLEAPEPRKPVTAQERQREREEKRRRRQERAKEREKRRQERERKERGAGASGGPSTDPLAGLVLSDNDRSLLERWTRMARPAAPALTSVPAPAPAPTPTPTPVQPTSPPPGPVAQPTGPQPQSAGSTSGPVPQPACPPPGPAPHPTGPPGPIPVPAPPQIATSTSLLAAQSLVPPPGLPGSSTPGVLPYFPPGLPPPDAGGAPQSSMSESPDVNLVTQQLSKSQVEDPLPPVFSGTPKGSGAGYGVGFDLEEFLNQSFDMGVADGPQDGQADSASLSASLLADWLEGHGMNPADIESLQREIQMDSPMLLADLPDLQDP

Q: With `CC(C)(C(=O)c1cccnc1)c1cccnc1` as the compound, how does the fold change [1, 13] read?
A: The fold change was 0.962 (inactive) and 0.83 (inactive) and 0.921 (inactive).

Q: And the fold change [1, 14]?
A: Its fold change is 1.43 and 1.26 and 2.87.

Q: And the cell count [1, 15]?
A: The cell count was 10400 and 8590 and 12100.

Q: And the cell count [1, 16]?
A: Its cell count is 10800 and 10300 and 13100.

Q: And the z-score [2, 17]?
A: The z-score was 0.55 (inactive).

Q: What about the z-score [2, 18] of the same compound?
A: The z-score was 0.502.

Q: And the remaining NAD [3]?
A: Its remaining NAD is 100 nM (active).

Q: What about the z-score [4] of the same compound?
A: The z-score was 0.18 (inactive).

Q: With `Cc1[nH]c(C)c(Cl)c(=O)c1Cl` as the compound, how does the fold change [1, 13] read?
A: The fold change was 0.869 (inactive) and 0.865 (inactive).

Q: What about the fold change [1, 14] of the same compound?
A: The fold change was 4.77 and 1.49.

Q: What about the cell count [1, 15] of the same compound?
A: The cell count was 11500 and 9370.

Q: What about the cell count [1, 16] of the same compound?
A: The cell count was 13300 and 10800.

Q: And the z-score [2, 17]?
A: The z-score was -1.24 (inactive).

Q: And the z-score [2, 18]?
A: Its z-score is -1.35.

Q: And the remaining NAD [3]?
A: The remaining NAD was 10 nM (inactive).

Q: And the luciferase signal [5]?
A: The luciferase signal was 48 AU (inactive).

Q: And the z-score [4]?
A: The z-score was 0.41 (inactive).

Q: Which fold change [1, 13] does the source give for `CO[C@]12C[C@@H](COC(=O)c3cncc(Br)c3)CN(C)[C@@H]1Cc1cn(C)c3cccc2c13` here?
A: Its fold change is 0.861 (inactive) and 0.885 (inactive) and 0.895 (inactive).

Q: And the fold change [1, 14]?
A: Its fold change is 1.4 and 2.61 and 0.782.

Q: And the cell count [1, 15]?
A: Its cell count is 8590 and 11400 and 9340.

Q: And the cell count [1, 16]?
A: The cell count was 9980 and 12900 and 10400.

Q: And the z-score [2, 17]?
A: The z-score was 0.949 (inactive) and 0.883 (inactive).

Q: What about the z-score [2, 18] of the same compound?
A: Its z-score is 0.302 and 0.698.

Q: What about the remaining NAD [3] of the same compound?
A: Its remaining NAD is 10 nM (inactive).

Q: What about the luciferase signal [5] of the same compound?
A: Its luciferase signal is 56 AU (inactive).

Q: And the z-score [4]?
A: Its z-score is 1.27 (inactive).

Q: For `O=C(O)P(=O)(O)O`, which fold change [1, 13] is on record?
A: Its fold change is 0.897 (inactive) and 0.894 (inactive).

Q: What about the fold change [1, 14] of the same compound?
A: Its fold change is 0.852 and 3.28.

Q: What about the cell count [1, 15] of the same compound?
A: The cell count was 8080 and 11700.

Q: And the cell count [1, 16]?
A: The cell count was 9010 and 13100.

Q: And the z-score [2, 17]?
A: Its z-score is -0.331 (inactive).

Q: What about the z-score [2, 18] of the same compound?
A: Its z-score is -0.123.

Q: And the remaining NAD [3]?
A: Its remaining NAD is 10 nM (inactive).

Q: And the luciferase signal [5]?
A: Its luciferase signal is 16 AU (inactive).

Q: What about the inhibition ([6]; at 0.5 µM, stronger effect = higher value) of the same compound?
A: The inhibition was -17.5% (inactive).

Q: And the inhibition ([6]; measured here: combination with BGB IC20, at 0.005 µM)?
A: Its inhibition is -17.5%.

Q: What about the inhibition ([6]; measured here: combination with BGB IC40, at 0.005 µM) of the same compound?
A: The inhibition was -19.7%.

Q: What about the inhibition [6, 19] of the same compound?
A: The inhibition was -16.3%.

Q: What about the inhibition ([6]; measured here: combination with cisplatin, at 0.5 µM, stronger effect = higher value) of the same compound?
A: Its inhibition is -28.3%.

Q: And the inhibition ([6]; measured here: combination with cisplatin, at 5 µM, stronger effect = higher value)?
A: Its inhibition is -12.6%.

Q: What about the inhibition ([7]; BGB combo, at 5 µM) of the same compound?
A: The inhibition was -58%.

Q: And the inhibition ([7]; at 0.5 µM)?
A: The inhibition was -36.9% (inactive).

Q: And the inhibition ([7]; cisplatin combo, at 5 µM)?
A: The inhibition was -60.9%.

Q: What about the inhibition ([7]; measured here: with BGB IC20 combination, at 0.5 µM) of the same compound?
A: Its inhibition is -38.1%.

Q: What about the inhibition ([7]; measured here: with cisplatin IC20 combination, at 0.5 µM) of the same compound?
A: Its inhibition is -23.4%.

Q: What about the inhibition ([7]; single agent, at 5 µM) of the same compound?
A: The inhibition was -52.1%.

Q: What about the inhibition ([8]; BGB IC20 combo, at 0.005 µM) of the same compound?
A: The inhibition was -19.7%.

Q: And the inhibition ([8]; BGB IC40 combo, at 0.005 µM)?
A: The inhibition was -25.3%.

Q: And the inhibition ([8]; BGB IC40 combo, at 0.05 µM)?
A: Its inhibition is -29.6%.

Q: And the inhibition ([8]; at 0.5 µM)?
A: The inhibition was -22.4% (inactive).

Q: What about the inhibition ([8]; cisplatin combo, at 0.05 µM) of the same compound?
A: The inhibition was -29.6%.

Q: What about the inhibition ([8]; cisplatin combo, at 0.5 µM) of the same compound?
A: Its inhibition is -36.7%.

Q: And the inhibition ([8]; cisplatin combo, at 5 µM)?
A: The inhibition was -14%.

Q: What about the inhibition ([8]; measured here: 5 uM single agent, at 5 µM) of the same compound?
A: Its inhibition is -14.5%.

Q: And the inhibition ([9]; at 0.5 µM)?
A: Its inhibition is -51.1% (inactive).

Q: And the inhibition [9, 19]?
A: The inhibition was -50.8%.

Q: What about the inhibition ([9]; measured here: combination with cisplatin, at 0.5 µM) of the same compound?
A: Its inhibition is -81.2%.

Q: What about the inhibition ([9]; measured here: combination with cisplatin, at 5 µM) of the same compound?
A: The inhibition was -40.9%.

Q: What about the inhibition ([10]; at 0.5 µM) of the same compound?
A: Its inhibition is -23.4% (inactive).

Q: What about the inhibition ([10]; measured here: with BGB IC20, at 0.5 µM) of the same compound?
A: Its inhibition is -66.1%.

Q: What about the inhibition ([10]; measured here: with BGB IC20, at 5 µM) of the same compound?
A: Its inhibition is -35%.

Q: What about the inhibition ([10]; measured here: with cisplatin IC20, at 0.5 µM) of the same compound?
A: The inhibition was 20.5%.

Q: What about the inhibition ([10]; measured here: with cisplatin IC20, at 5 µM) of the same compound?
A: Its inhibition is -22.8%.

Q: What about the inhibition ([10]; single agent, at 5 µM) of the same compound?
A: The inhibition was -25.8%.

Q: And the inhibition ([11]; at 0.5 µM)?
A: Its inhibition is -107% (inactive).

Q: And the inhibition ([11]; measured here: combination with BGB at IC20, at 0.5 µM)?
A: The inhibition was -77.3%.

Q: And the inhibition ([11]; measured here: combination with cisplatin at IC20, at 0.5 µM)?
A: Its inhibition is -148%.

Q: And the inhibition ([12]; at 0.5 µM)?
A: The inhibition was -14.1% (inactive).

Q: And the inhibition ([12]; measured here: combo with BGB at IC20, at 0.5 µM)?
A: The inhibition was -16%.

Q: What about the inhibition ([12]; measured here: combo with cisplatin at IC20, at 0.5 µM) of the same compound?
A: The inhibition was -17.1%.

Q: With `CCOC(=O)OC(C)OC1=C(C(=O)Nc2ccccn2)N(C)S(=O)(=O)c2ccccc21` (stereo not drawn) as the compound, how does the fold change [1, 13] read?
A: The fold change was 0.948 (inactive) and 0.916 (inactive) and 0.845 (inactive).

Q: What about the fold change [1, 14] of the same compound?
A: The fold change was 1.05 and 0.416 and 1.29.

Q: And the cell count [1, 15]?
A: The cell count was 9250 and 8630 and 9370.

Q: And the cell count [1, 16]?
A: The cell count was 9750 and 9420 and 11100.

Q: And the z-score [2, 17]?
A: Its z-score is -0.123 (inactive) and 0.743 (inactive) and 0.745 (inactive).

Q: And the z-score [2, 18]?
A: The z-score was -0.115 and 1.2 and 1.74.

Q: What about the remaining NAD [3] of the same compound?
A: The remaining NAD was 10 nM (inactive).

Q: What about the z-score [4] of the same compound?
A: The z-score was 0.855 (inactive) and 0.87 (inactive).
